# Assay outcomes deposited in PubChem BioAssay by National Center for Advancing Translational Sciences (NCATS).
# Hits are enriched below; roughly 11% of the tested compounds scored in any of these assays.
# HP1b binding inh: blocks HP1-beta chromodomain binding to methylated histone tails; P83916; AlphaScreen HP1-beta / biotin-H3K9me3 peptide binding; Potency, µM (titrated, usually from 114 µM), for the others: top-dose activity change, negative = inhibition, hits mostly inhibitors; hit rate 0.56% among 390,000; also: nearly all actives have a fitted effect of over 70% in size
#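 AlphaScreen: HP1-beta (50 nM) preformed 30 min with biotin-H3(1-18)K9me3 peptide (50 nM) in PBS pH 7.4, 0.01% Tween-20. Compound added for 30 min at RT, then streptavidin donor/nickel chelate acceptor beads (10 ug/mL) for 30 min.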
# G9a block: G9a (human) methyltransferase inhibition | hit rate 8.8% among 350,000 | Potency, µM (top dose mostly 102 µM), for inactives: at the top dose activity, negative = inhibition, hits mostly inhibitors | G9a H3K9 monomethylation, AlphaScreen, 2 h; also: % is scaled to controls: 0 for no effect and ±100 for the full control effect; nearly all actives have a fitted effect of over 75% in size
#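 Methyltransferase reactions run at room temperature for 2 h (20 nM enzyme, 500 nM biotin-H3K9 peptide, 20 uM SAM) after a 15 min compound preincubation; product detected by AlphaScreen beads and anti-H3K9me1 antibody.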
# BAZ2B block: blocks human BAZ2B | Q9UIF8 | AlphaScreen BAZ2B-H3K14Ac peptide displacement | Potency, µM (highest dose often 114 µM), for the others: at the top dose activity change, negative = inhibition, most hits filed as inhibitors | hit rate 4.4% among 360,000 | AID 504333; also: % is scaled to controls: 0 for no effect and ±100 for the full control effect; nearly all actives have a fitted effect of over 60% in size
#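 BAZ2B 50 nM plus b-H3(5-23)K14Ac 50 nM, PBS pH 7.4/0.01% Tween-20, 30 min RT; compound added (max 110 uM), 30 min RT; streptavidin donor/Ni-chelate acceptor beads 10 ug/mL final, 20 min dark; AlphaScreen read.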
# L3MBTL1 block: blocks human L3MBTL1. Q9Y468. AlphaScreen L3MBTL1–H3K9me1 peptide binding. Potency, µM (series often up to 57.1 µM), for the others: at the highest dose activity, negative = inhibition, most hits filed as inhibitors. hit rate 0.66% among 230,000. AID 485360; also: % is scaled to controls: 0 for no effect and ±100 for the full control effect; nearly all actives have a fitted effect of over 60% in size
#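 AlphaScreen assay: L3MBTL1 (50 nM final) was preincubated 30 min at room temperature with biotinylated H3(1-15)K9me1 peptide (75 nM final), then 30 min with library compounds; streptavidin donor and nickel chelate acceptor beads (10 ug/mL final) added, 30 min dark.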
# JMJD2A Tudor inh: JMJD2A Tudor domain (human) inhibition; Potency, µM (doses to about 114 µM), without a hit: at the top dose activity change, negative = inhibition, actives largely listed as inhibitors; hit rate 4.4% among 390,000; AlphaScreen JMJD2A-Tudor / H3K4me3 peptide binding; O75164; AID 504339; also: % is scaled to controls: 0 for no effect and ±100 for the full control effect; nearly all actives have a fitted effect of over 50% in size
# Target sequence (O75164 whole entry, looked up, the tested form may be a part): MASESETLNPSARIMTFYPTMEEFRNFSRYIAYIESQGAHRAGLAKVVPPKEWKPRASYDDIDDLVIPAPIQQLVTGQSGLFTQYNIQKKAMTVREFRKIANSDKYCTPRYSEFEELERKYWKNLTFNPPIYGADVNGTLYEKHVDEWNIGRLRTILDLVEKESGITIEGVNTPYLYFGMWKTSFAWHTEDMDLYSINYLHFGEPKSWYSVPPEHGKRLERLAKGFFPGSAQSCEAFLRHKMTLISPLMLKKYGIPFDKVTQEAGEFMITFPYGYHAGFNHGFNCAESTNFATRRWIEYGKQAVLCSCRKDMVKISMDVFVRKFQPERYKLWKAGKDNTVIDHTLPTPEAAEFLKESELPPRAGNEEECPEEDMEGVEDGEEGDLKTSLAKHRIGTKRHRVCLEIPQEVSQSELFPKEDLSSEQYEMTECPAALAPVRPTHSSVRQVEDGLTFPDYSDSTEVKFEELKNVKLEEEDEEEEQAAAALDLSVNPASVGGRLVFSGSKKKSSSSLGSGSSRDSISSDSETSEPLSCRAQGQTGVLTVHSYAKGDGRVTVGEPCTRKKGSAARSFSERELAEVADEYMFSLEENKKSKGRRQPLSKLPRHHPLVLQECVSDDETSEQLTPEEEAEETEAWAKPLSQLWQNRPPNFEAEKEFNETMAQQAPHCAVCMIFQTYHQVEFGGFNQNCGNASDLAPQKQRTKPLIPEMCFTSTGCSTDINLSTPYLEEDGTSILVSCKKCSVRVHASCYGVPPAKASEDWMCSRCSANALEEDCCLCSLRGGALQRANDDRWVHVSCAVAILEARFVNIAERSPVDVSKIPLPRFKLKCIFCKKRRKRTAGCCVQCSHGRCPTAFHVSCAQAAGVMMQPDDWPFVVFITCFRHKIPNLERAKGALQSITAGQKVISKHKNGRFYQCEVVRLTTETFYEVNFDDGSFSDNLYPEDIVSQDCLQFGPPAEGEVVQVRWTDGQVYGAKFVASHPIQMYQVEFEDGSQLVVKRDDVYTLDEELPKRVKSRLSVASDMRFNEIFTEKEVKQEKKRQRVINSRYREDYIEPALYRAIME
# Starred values were filed as active, the others as inactive; ? = inconclusive; . = no result given; ! = repeats disagree; [ ] = remark or other dose. Calls follow the shape of the dose curve; as a rule, active = well fitted inhibition curve with a large enough effect; inconclusive = small, poorly fitted or top-dose-only effect; inactive = no such curve, though single readings can be large or run the other way. Potency is read from the fitted curve at half-maximal effect.
SMILES,HP1b binding inh,G9a block,BAZ2B block,L3MBTL1 block,JMJD2A Tudor inh
COc1ccc(Br)cc1CNC(=O)CN1C(=O)CSc2ccc(S(=O)(=O)N3CCOCC3)cc21,36%,-2%[59 µM],0%,.,-22%
CCOC(=O)c1sc(NCc2ccco2)c(-c2nc3ccccc3s2)c1N,12%,-14%[59 µM],-33%,-13%,?
O=C(c1cc(C(F)(F)F)cc(C(F)(F)F)c1)N1CCC2(CC1)CN(c1ccccc1)C2,.,11%[12.7 µM],.,.,.
O=C(NCCCN1CCOCC1)c1ccc2ccccc2c1,8%,-14%,?,26%,-17%
O=S(=O)(c1cnc2ccccc2c1)N1CCN(c2nc(-c3cccs3)nc3ccccc23)CC1,31%,.,.,.,-18%
CCCCC[C@H](O)/C=C/[C@H]1C=CC(=O)[C@@H]1C/C=C\CCCC(=O)O,.,35µM*!,50µM*,?,.
Cc1ccccc1-c1nc(CS(=O)(=O)CC(=O)Nc2c(C)cccc2C)c(C)o1,37%,8%[59 µM],-19%,.,-8%
N#CCCN(C(=S)Nc1ccc(S(=O)(=O)N2CCOCC2)cc1)c1ccccc1F,4%,45µM*,2%,-5%,-12%
Fc1ccc(-n2c(-c3ccc4ccccc4n3)n[nH]c2=S)cc1,21%,0%,-9%,3%,-32%
Cc1ccc(OCC(=O)NNC(=O)c2ccc(NC(=O)C3CC3)cc2)c(C)c1,30%,66%,-2%,.,-16%
COc1ccccc1CCNS(=O)(=O)c1ccc(N2CCCCS2(=O)=O)cc1,27%,12%[59 µM],-4%,.,-2%
Cc1cccc(Cl)c1OCCCN1CCOCC1,?,10µM*,?,3%,1.6µM*
Cc1cccc(OCC(=O)Nc2cc(Cl)ccc2-n2cncn2)c1C,6%,?,-6%,2%,-14%
Nc1cc2c(cc1N)-c1ccccc1C2,-18%[57 µM],.,.,.,8.9µM*
CCCCCn1c(SCCN2CCOCC2)nc2c1c(=O)[nH]c(=O)n2C,-20%,25µM*,1%,5%,-20%
CCOC(=O)c1ccc(S(=O)(=O)Nc2cc(C(=O)O)ccc2Cl)cc1,10%,7.9µM*,-15%,-11%,-20%
C=CCNC(=S)Nc1sc2c(c1C(=O)OCC)CCN(C(=O)OCC)C2,8%,13µM*,14%,.,-27%
Cc1ccnc(NC(=O)c2sc3ccccc3c2Cl)c1,35%,-1%[59 µM],7%,12%,-20%
O=C(NCC1CCN(Cc2cccc(Cl)c2)CC1)Nc1ccc(Cl)cc1,43%,-13%,-38%,.,-30%
O=C(/C=C/c1cccs1)N1CCCCC1,14%,23%,-18%,-13%,-6%
Cc1ccc(NC(=O)CCS(=O)(=O)c2cccc3nsnc23)c(C)c1,35%,3%[59 µM],2%,.,-8%
COC(=O)Oc1nsnc1N1CCOCC1,?,2.8µM*,-5%,7%,89µM*
COc1ccc(C(=O)Nc2ccc(NC(=O)c3cccs3)cn2)cc1,32%,22µM*,?,.,?
CCC(=O)c1ccc(Oc2ccc(C(=O)c3ccc(C)cc3)cc2[N+](=O)[O-])cc1,-7%,-50%[59 µM],-29%,-3%,-15%
COc1ccc(S(=O)(=O)CC(=O)c2cc3cccc(C)c3oc2=O)cc1,28%,50µM*,-34%,.,-33%
SMILES,HP1b binding inh,G9a block,BAZ2B block,L3MBTL1 block,JMJD2A Tudor inh
Cc1ccccc1NC(=O)COC(=O)c1ccccc1SCC(=O)N1CCCC1,32%,?,0%,.,1%
COc1ccccc1C(=O)Nc1c(C(=O)N(CCN(C)C)Cc2ccco2)oc2ccccc12,-24%[57 µM],40µM*!,?,.,45µM*
Cc1ccc(NC(=O)CN2C(=O)CC(c3ccc(C)c(C)c3)=Nc3ccccc32)cc1,9%,-1%[59 µM],-3%,.,-20%
CCOC(=O)c1c(NC(=S)Nc2ccccc2)sc2c1CCCCC2,-10%,?,-22%,-4%,-13%
COc1ccc2c(c1)[nH]c1c(N3CCN(Cc4ccc5c(c4)OCO5)CC3)ncnc12,-27%,.,45µM*,-12%,?
COc1ccc(N=Cc2[nH]c3ccccc3c2O)cc1,-8%,6.3µM*,-23%,.,-35%
COc1ccc(C=O)cc1COc1ccc2c(c1)OCO2,-30%,9%[0.501 µM],?,-18%,7.1µM*
O=C1CC(N2CCN(Cc3ccc4c(c3)OCO4)CC2)C(=O)N1c1cccc(Cl)c1 (configuration not stated),8%,-46%[59 µM],11%,.,-11%
O=C(CSc1nc2ncccc2[nH]1)NC1CCCC1,-4%,22µM*,4%,0%,0%
CNC(=S)/N=C(/Nc1ccccc1)c1ccccc1,23%,7.9µM*,?,-6%,-18%
O=C(O)CCc1ccc(-c2ccc(Br)cc2)n1Cc1ccco1,-16%,?,50µM*,-22%,79µM*
O=C(CSc1cccc[n+]1[O-])Nc1c(Br)cc([N+](=O)[O-])cc1Br,27%,?,-16%,3%,-10%
COc1ccc(Cl)cc1-c1nc(-c2ccc(NC(=O)c3ccncc3)cc2)no1,39%,.,.,.,-5%
COc1ccc2c(c1)C(=NNc1ccc(C(=O)O)cc1)c1cc(OC)ccc1-2,?,?,40µM*,.,50µM*
Cc1cc(C)c(Cn2c3ccccc3c3cnn(CC(=O)NCC(C)c4ccccc4)c(=O)c32)c(C)c1 (configuration not stated),27%,-2%[59 µM],1%,.,-7%
Cc1csc(SCC(=O)Nc2cc([N+](=O)[O-])ccc2F)n1,27%,32%[12.7 µM],3%,1%,-20%
O=C1CCN(CCc2ccccc2)CCN1CCSc1ccccc1,21%,.,-8%,-2%,-20%
Cc1ccc(-n2c(CC#N)n[nH]c2=S)c(C)c1,39%,22µM*,-18%,.,20µM*
CCOC(=O)c1cc(C)n(CC2CCC(C(=O)Nc3ccc(C(C)=O)cc3)CC2)c1C (configuration not stated),36%,-8%[59 µM],-16%,.,-8%
CNC(=O)COc1ccc(S(=O)(=O)N2CCCC2)cc1,-14%,-1%,-3%,2%,11µM*
CCCCCNC(=O)c1ccc2c(c1)nc(C)n2-c1cccc(C)c1,9%,-17%[59 µM],-28%,.,-20%
O=c1c(Cl)c(NCCCO)cnn1-c1nc2ccccc2[nH]1,-1%,6%[12.7 µM],50µM*,-9%,-21%[11.4 µM]
O=C(O)COc1ccc(/C=N/NC(=O)C2CCCN2S(=O)(=O)c2ccc(Cl)cc2)cc1 (configuration not stated),31%,45µM*,3%,.,-6%
CCc1nnc(NC(=O)c2cc(C)nc3ccccc23)s1,13%,?,-18%,3%,-17%
COc1ccc(CNCC(=O)Nc2sccc2C#N)cc1,22%,28µM*,50µM*,-19%,-7%[11.4 µM]
CCOc1cc(/C=C2\SC(=S)N(NC(=O)c3cccnc3)C2=O)ccc1O,?,10%[12.7 µM],10µM*,-23%,-35%
